NCOA3 inh: inhibitors of human steroid receptor coactivator 3 (SRC3); inhibition, % at 3.6 µM; 360,000 compounds, 0.17% hits; AID 588352; HEK293 GAL4-SRC3 luciferase reporter, luminescence; Q9Y6Q9;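 active = inhibition above a per-campaign cutoff, the mean of all compounds plus 3 SD, cut at about 60% in these data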;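 also: higher means less SRC3-driven luciferase light from the GAL4 reporter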
NR2F2 inh: blocks human COUP-TFII nuclear receptor; AID 686940; P24468; HEK293T NGFI-A luciferase reporter, luminescence; inhibition, % at 8.6 µM; 370,000 compounds, 0.7% hits;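 active = inhibition above a per-plate cutoff, mean inhibition of test wells between control levels plus 3 SD, cut at about 38% in these data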;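 also: cells cotransfected with COUP-TFII expression vector driving the NGFI-A reporter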
NCOA2 inhibitor: inhibits human steroid receptor coactivator 2; HEK293 GAL4-SRC2 luciferase reporter, luminescence; inhibition, % at 9 µM; 370,000 compounds, 0.17% hits;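 active = inhibition above the mean inhibition of all tested compounds plus 3 SD, set per campaign, cut at about 52% in these data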
LRH-1 inv ag: suppresses constitutive activity of human LRH-1; 360,000 compounds, 0.13% hits; O00482; inhibition, % at 3.6 µM; HEK293T StAR-luciferase reporter, LRH-1 transfected, 24 h; AID 602396;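 active = inhibition above the mean inhibition of all tested compounds plus 3 SD, cut at about 73% in these data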
NCOA1 inh: inhibitors of human steroid receptor coactivator 1 (SRC1) | Q15788 | 360,000 compounds, 0.12% hits | AID 588354 | HEK293 GAL4-SRC1 luciferase reporter, luminescence | inhibition, % at 3.6 µM;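 active = inhibition above the campaign mean plus 3 SD, with each screening campaign given its own cutoff, cut at about 60% in these data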
Gal4-VP16 ctr: VP16 inhibition counter-screen for COUP-TFII | shares compounds with NR2F2 inh | HEK293 Gal4-VP16 luciferase reporter, luminescence | inhibition, % at 8.5 µM | 2,500 compounds, 25% hits | AID 687007; in the data active = inhibition above about 13%
COUP-TFII conf: confirmation of human COUP-TFII (NR2F2) inhibitors; shares compounds with NR2F2 inh; 2,500 compounds, 45% hits; inhibition, % at 8.5 µM; AID 687008; HEK293 NGFI-A luciferase reporter, luminescence;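 active = mean inhibition over three repeats above a set limit taken from the earlier primary screen, cut at about 38% in these data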
A number is an active result; - = inactive; . = no result given; ! = a repeat was not active. This is a sample that favours compounds with a hit; in the whole collection about 0.81% have one here.

SMILES	NCOA3 inh	NR2F2 inh	NCOA2 inhibitor	LRH-1 inv ag	NCOA1 inh	Gal4-VP16 ctr	COUP-TFII conf
Cn1c(=O)n(C)c2cc([N+](=O)[O-])c(N3CCN(C(=O)c4ccccc4Br)CC3)cc21	-	-	-	-	-	.	.
COCCn1c(C)cc(C(=O)CSc2nc3ccccc3s2)c1C	-	50.4	-	-	-	-	-
CCC1CSC(Nc2ccc(C(=O)/C=C/c3ccc(OC)c(OC)c3)cc2)=N1 (centres undefined)	-	61	-	-	-	-	-
COc1ccc(Br)cc1CSC(=N)N	-	-	-	-	-	.	.
COc1ccc(-c2cc(CCCC(=O)NCCc3cc(OC)ccc3OC)no2)cc1	-	-	-	-	-	.	.
Cc1cccc(OCC(=O)Nc2ccc(N3CCN(C(=O)c4ccco4)CC3)cc2)c1	-	63.7	-	-	-	-	-
CCCCCCCCN1C(=O)[C@@H](CC(=O)NCCc2ccccc2OC)C[C@@]2(C(=O)OC)C1=C[C@H](COCc1ccccc1)O[C@@H]2C	.	-	-	.	.	.	.
COC(=O)[C@]12C[C@H](CC(=O)NCCCCc3ccccc3)C(=O)N(Cc3cccc4ccccc34)C1=C[C@H](C1CCCC1)O[C@@H]2C	.	-	-	.	.	.	.
O=S(=O)(c1cc(C(F)(F)F)ccc1Cl)N1CCN(c2ncnc3ccccc23)CC1	-	42	-	-	-	15	60
Nc1[nH]c(C(=O)c2ccccc2)c(-c2ccccn2)c1C(=O)c1c[nH]c2ccc(Br)cc12	.	-	.	.	.	.	.
O=C(OCCN1CCN(C2CN(Cc3cn(Cc4ccccc4Cl)nn3)S(=O)(=O)C2)CC1)c1cccs1 (centres undefined)	.	-	-	.	.	.	.
O=C(O)c1ccc(N/N=C/c2ccc(-c3ccccc3)cc2)cc1	-	-	-	-	-	.	.
O=C(Nc1ccc(Cl)cc1)/C(=C/c1cccc(O)c1)c1nc2ccccc2s1	-	66	55	-	-	40	54
Cc1ccc(S(=O)(=O)NCCCc2ccc3c(c2)[C@]2(CCC[C@@H](OCc4ccccc4)[C@@H]2NC(=O)CCc2ccccc2)C(=O)N3Cc2ccccc2)cc1	.	-	-	.	.	.	.
O=C(NCC1CCN(C(=O)C(=O)c2cc3ccccc3o2)CC1)c1cc(C(F)(F)F)cc(C(F)(F)F)c1	.	-	-	.	.	.	.
CC1(C)C2CC=C(/C=N/NC(=S)Nc3cccnc3)C1C2 (centres undefined)	-	-	-	-	-	.	.
Cn1c(SCC(=O)Nc2ccc3cn[nH]c3c2)nnc1-c1cccs1	-	-	-	-	-	.	.
CCOC(=O)c1ccc2nc(Nc3nc4ccc(F)cc4s3)sc2c1	-	-	-	-	-	.	.
Cc1cc(/C=C2/C(=O)NN(c3ccccc3)C2=O)c(C)n1-c1ccc(O)cc1	-	57	-	-	-	-	-
COc1ccc(C2SCC(=O)N2CCc2ccc(OC)c(OC)c2)cc1 (centres undefined)	-	43.3	-	-	-	-	-
O=C(NCc1cccnc1)/C(=C\c1ccc(-c2ccc(Br)cc2)o1)S(=O)(=O)c1ccccc1	83.8	55.9	-	-	-	43.9	48.4
COc1ccc(C(=O)NNC(=S)NC(=O)/C=C/c2cccs2)cc1	-	-	-	-	-	.	.
CCOC(=O)N1CCN(C(=O)CSCC(=O)Nc2nc(-c3ccc(OC)cc3)cs2)CC1	-	-	-	-	-	.	.
CSc1cccc(NS(=O)(=O)c2ccc3c(c2)CCN3C(C)=O)c1	-	45.3	-	-	-	-	48.1
CCCCCc1ccc(OCCCC[n+]2cccc(C)c2)c(CCCCC)c1	-	57.4	-	-	-	-	-
SMILES	NCOA3 inh	NR2F2 inh	NCOA2 inhibitor	LRH-1 inv ag	NCOA1 inh	Gal4-VP16 ctr	COUP-TFII conf
COc1ccc(COC(=O)C2=C(C)NC(=O)NC2c2ccc(F)cc2)cc1 (centres undefined)	-	39	-	-	-	-	-
CCN(CC)S(=O)(=O)c1ccc(NC(=O)c2ccc(OCC3CCCO3)cc2)cc1 (centres undefined)	-	61	-	-	-	-	49
O=C(N/N=C/c1ccc([N+](=O)[O-])s1)c1ccccc1Br	-	-	-	-	-	.	.
CCOc1ccc(-c2cc(CCCC(=O)NCc3ccc(C)cc3)no2)cc1	-	44	65	-	-	32	-
C=CCN1C(=O)[C@H](CC(=O)NCC23CC4CC(CC(C4)C2)C3)[C@@]2(C(=O)OC)CCCCC=C12	.	-	-	.	.	.	.
N=c1ccn(CC(=O)c2ccc(-c3ccccc3)cc2)cc1	73	58	-	-	-	-	54

Screening results as filed in PubChem.
